Screens deposited in PubChem by National Center for Advancing Translational Sciences (NCATS).
Sampled rows, rich in hits. Any-hit rate of the full collection: about 2.2%.
Mito fusion yeast: blocks mitochondrial division or promotes mitochondrial fusion; S. cerevisiae fusion-defective mutant growth rescue, CellTiterGlo 48 h; Potency, µM (titrated, usually from 46.1 µM), inactives show at the top dose growth rescue (activation), actives largely listed as activators; 320,000 compounds, 0.23% hits; AID 485298; further: % of control where 0% means no effect; nearly all actives have a fitted effect of over 45% in size
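Temperature-sensitive fusion-defective S. cerevisiae (e.g. fzo1-1, mgm1-5) were grown with compound in YPEG medium (3% ethanol, 3% glycerol) for 48 hours at 37C. Growth rescue was measured as viability by CellTiterGlo luminescence after 10 minutes at ambient.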
Abeta yeast res: compounds reversing amyloid beta toxicity in yeast. yeast expressing A-beta42, growth rescue, OD600, 48 h; response scale: 0% DMSO, 100% iron-clioquinol control. Potency, µM (titrated, usually from 46.1 µM), usual class: activators. 410,000 compounds, 0.063% hits. AID 1347071; further: nearly all actives have a fitted effect of over 55% in size
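Yeast A-beta toxicity model in growth medium with pinned compounds, 48 h at 30 C; growth read as absorbance at 600 nm. Normalized to FeCl3/clioquinol equimolar mix (positive) and DMSO (negative).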
TDP43 rescue: rescues yeast growth from TDP-43 toxicity. Potency, µM (doses to about 46.1 µM), inactives show at the highest dose growth rescue (activation), actives largely listed as activators. 410,000 compounds, 1.8% hits. AID 652104. TDP-43 expressing yeast growth rescue, BacTiter-Glo, 24 h; further: % of control where 0% means no effect; nearly all actives have a fitted effect of over 50% in size
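Yeast cells expressing TDP-43 under galactose induction are exposed to compounds for 24 hr at 30 deg C. BacTiter-Glo luminescence measures growth, so protective compounds score as activators.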
aSyn yeast inh: alpha-synuclein toxicity inhibition in yeast; AID 652106; Yeast expressing alpha-synuclein, growth rescue, BacTiter-Glo, 24 h; Potency, µM (doses to about 46.1 µM), for inactives: top-dose growth rescue (activation), usual class: activators; 370,000 compounds, 0.14% hits; further: % of control where 0% means no effect; nearly all actives have a fitted effect of over 65% in size
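Rescue of yeast growth: cells expressing toxic alpha-synuclein, induced in galactose at OD600 0.02, incubated with compound 24 h at 30 C. ATP luminescence quantified growth; inhibitors of toxicity appear as activators.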
FUS suppressor: suppressors of FUS proteinopathy in yeast | S. cerevisiae FUS-expressing, growth rescue, OD600, 24 h | 390,000 compounds, 0.24% hits | AID 1347120 | Potency, µM (top dose mostly 76.6 µM), hits mostly activators;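 further: plate controls were DMSO vehicle for no effect and reference control for full effect; nearly all actives have a fitted effect of over 55% in size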
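Read-out: OD at 600 nm after 24hr at 30C, reporting rescue of FUS-induced yeast toxicity. Cells at OD 0.005 in galactose (2%) minimal medium; compounds tested in a dilution series; CP55940 titration from 92uM final as control.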
Starred values were filed as active, the others as inactive; i = inactive; ? = inconclusive; nt = not tested or not shown; [ ] = another dose, or the depositor's remark. The call rests on the fitted dose curve; in most records, active means well fitted curve in the direction sought with a large enough effect; inconclusive means small, poorly fitted or top-dose-only effect, or another doubt; inactive means no such curve, though single readings can be large; an effect the other way counts as inactive or inconclusive. Potency means the concentration at half of the fitted maximal effect.

SMILES	Mito fusion yeast	Abeta yeast res	TDP43 rescue	aSyn yeast inh	FUS suppressor
COc1ccccc1[C@H]1C(c2ccc(F)cc2)=NN(c2ccccc2)[C@@H]1CO	nt	i	28.2µM*	0.2%	i
Cc1ccc(CNC(=O)c2ccc(CSCc3ccc(Cl)cc3)o2)cc1	nt	i	9.3%	nt	i
O=C1CC(c2ccc(Cl)cc2)CC(=O)C1CS(=O)(=O)c1ccccc1 (stereo not given)	-5.3%	i	19.5%	13.3%	?
O=C1C(=C(c2ccccc2)N2CCOCC2)Cc2ccccc21	nt	i	12.6µM*	11.7%	i
CCC1(c2ccc(F)cc2)NC(=O)N(CC(=O)N(CCC#N)c2ccccc2)C1=O (stereo not given)	8.1%	i	8.7%	5.7%	i
O=C(OC12CCCN(C1)/C(=C/c1ccccc1)C2)c1ccccc1 (stereo not given)	nt	nt	nt	nt	i
Cn1c(-c2c(N)n(CCCc3ccccc3)c3nc4ccccc4nc23)nc2ccccc21	-1.0%	i	?	-25.0%	31.6µM*
CCOc1cccc(NC(=O)C2CC(=O)N(C)C(=Nc3ccccc3)S2)c1 (stereo not given)	-5.2%	?	?	20µM*	i
O=C(O)Cc1cccc(=O)c(O)c1C(=O)O	nt	i	10.7%	-2.1%	nt
Nc1ccc2c(c1Br)Cc1ccccc1-2	nt	i	35.5µM*	-11.2%	i
COC(=O)C1=C(C)N(c2ccc(Cl)c(Cl)c2)C(=O)C1	0.6%	i	12.6µM*	-10.8%	i
C=CC[C@@H](CC(=O)N[C@@H](CO)Cc1ccccc1)C(=O)N[C@H](C)COC(=O)[C@@H](CC=C)Cc1ccc(F)cc1	nt	i	14.5%	0.1%	i
Cn1c(=O)c(Oc2ccc(Cl)cc2)c(O)c2ccccc21	10µM*	i	-1.7%	1.5%	i
O=C(Nc1nnc(-c2ccccc2)o1)c1ccc(Cl)cc1	7.9%	?	?	?	nt
CC(=O)OC[C@@H]1CN(Cc2ccccc2)C[C@H](n2cnc3c(N4CCN(c5ccccc5)CC4)ncnc32)O1	nt	i	17.8µM*	0.4%	i
Cc1ccc(NC(=O)c2ccc([N+](=O)[O-])s2)cc1S(=O)(=O)N1CCOCC1	nt	i	1.9%	-1.0%	i
O=C(NCCc1csc(-c2ccccc2)n1)c1ccc(Br)o1	20.4%	i	22.4µM*	6.0%	i
Cn1ncc(S(=O)(=O)Cc2ccccc2)c(Br)c1=O	-91.8%	nt	nt	?	nt
CCN1C(=O)C(CC(=O)Nc2ccc(F)cc2)N(Cc2ccco2)C1=S (stereo not given)	5.5%	i	18.2%	3.4%	i
Cc1cccc(-c2nc(CCNC(=O)c3ccc(Br)o3)cs2)c1	nt	i	15.8µM*	nt	i
Cc1ccc2c(c1)C(c1ccc(F)cc1)N(C(=O)c1ccc(S(=O)(=O)N3CCCCC3)cc1)CC(=O)N2 (stereo not given)	nt	i	-8.9%	nt	31.6µM*
C[C@@]12C(=O)N(CC3CCCO3)CC(=O)N1[C@H]1c3cc(Cl)ccc3OC[C@@H]1[C@@H]2c1ccccc1 (stereo not given in full)	nt	?	21.4%	1.0%	i
O=C(COC(=O)c1cc([N+](=O)[O-])ccc1N1CCOCC1)c1ccccc1	3.4%	i	20µM*	5.2%	i
COc1cccc(CNc2nc3cc(-c4ccc(C)cc4)sc3c(=O)n2C)c1OC	nt	i	25.1µM*	?	i
COc1ccc(-c2coc3c(C(=O)Nc4cccc(C(C)=O)c4)cccc23)c(C)c1	nt	i	6.6%	-5.6%	i
SMILES	Mito fusion yeast	Abeta yeast res	TDP43 rescue	aSyn yeast inh	FUS suppressor
COc1cccc(-c2nnc(NC(C)=O)o2)c1	-2.3%	i	10.9%	-3.8%	i
CCOC(=O)c1c(-c2ccccc2)nnn1-c1nc(OCC)nc(N2CCCCC2)n1	22.4%	i	22.4µM*	-26.3%	i
CCOC(=O)C1=CCN(S(=O)(=O)c2ccc(F)cc2)C1c1ccc(Br)cc1 (stereo not given)	nt	i	35.5µM*	23.8%	i
C=CC[C@@H](CC(=O)N[C@@H](CO)Cc1ccccc1)C(=O)N[C@@H](C)COC(=O)[C@@H](CC=C)Cc1ccc(F)cc1	nt	i	8.0%	-2.4%	17.8µM*
CC1CCN(c2ccccc2NC(=O)c2ccc(F)cc2)CC1	?	i	12.6µM*	nt	i
COc1ccc(CN(C(=O)/C=C/C(=O)c2ccc(OC)cc2O)C(C(=O)NC2CCCCC2)c2ccncc2)cc1 (stereo not given)	?	i	28.3%	35.5µM*	nt
COC(=O)C1CN(CCc2ccccc2)CCS(=O)(=O)N1Cc1ccc(C)cc1 (stereo not given)	nt	nt	nt	nt	i
Cc1ccc(OCC(=O)Nc2cc(Cl)ccc2-n2cncn2)c(C)c1	nt	i	12.6µM*	5.9%	i
c1csc(CNc2ncnc3sccc23)c1	nt	i	14.1µM*	-2.3%	i
O=[N+]([O-])c1ccc(Nc2nc(N/N=C\c3ccc4c(c3)OCO4)nc(N3CCCCC3)n2)cc1	18.7%	?	11.2µM*	-4.5%	?
O=C(Nc1ccon1)Nc1cccc(Cl)c1Cl	0.6%	i	12.6µM*	1.3%	i
N#Cc1c(-c2ccc3c(c2)OCO3)csc1N	10.3%	i	15.8µM*	0.8%	i
Cc1c(C(=O)Nc2ccc(F)cc2F)nnn1-c1ccccc1Br	nt	i	31.6µM*	nt	i
CC(c1ccccc1)C(CC(=O)O)C(=O)Nc1ccc(Cl)c(Cl)c1 (stereo not given)	1.7%	i	-9.5%	8.3%	i
CCc1ccc(-c2ccc3nnc(SCC(N)=O)n3n2)cc1	0.9%	i	19.0%	0.7%	i
COc1ccc(CC(=O)O/N=C(\N)Cc2ccc(OC)cc2)cc1	3.6%	i	11.2µM*	-8.0%	i
CC(=O)Nc1ccc(NC(=O)C2Cc3c(-c4cccc(F)c4)ccnc3O2)cc1 (stereo not given)	nt	i	?	2.1%	i
S=C(NN=C1CCCCCC1)Nc1ccc(Cl)cc1	-3.2%	i	-10.3%	-14.6%	i
Cc1cc2cc(C(c3nnnn3Cc3ccco3)N3CCc4ccccc4C3)c(=O)[nH]c2cc1C (stereo not given)	4.4%	i	-16.7%	2.7%	14.1µM*
CC(=O)c1ccc(-c2c(CCO)sc3ccccc23)cc1	nt	i	12.6µM*	14.5%	i
Fc1ccc(-c2cc(C(F)(F)F)nc(NCC3CCCO3)n2)cc1 (stereo not given)	19.5%	i	?	-16.5%	i
Clc1ccc2nc(-c3ccco3)c(Cc3ccsc3)n2c1	nt	i	-26.4%	16.9%	i
Cc1ccc(NC(=O)c2nc[nH]c2C(=O)N[C@@H](C)c2ccccc2)cc1	24.4%	?	?	8.2%	i
